Source: PubChem BioAssay
Inconclusive results are not listed. Activity calls are given as the source filed them.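 The calls were made as follows, unless noted: active = inhibition over a set limit, the all-compound mean plus 3 SD, in both replicate runs; inconclusive = over that limit in just one replicate run; inactive = at or under that limit in both runs.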

Experiments:
[1] = S. cerevisiae growth inhibition in restrictive medium, OD615, pilot screen, restrictive growth control, yeast lifespan reduction project (AID 706;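 active = growth inhibition above a set limit, 3 SD over mean compound inhibition, in both replicates, cut at about 43% in these data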;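 also: modified DeaD lifespan yeast strain shifted to restrictive glucose medium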); details: OD615, 48 h, at 10 µM, stronger effect = higher value
[2] = doxorubicin toxicity protection in MRP-1 cells – H69AR cells, CellTiter-Glo, duplicate, MRP-1 activator project, pilot screen (AID 807;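 active = viability increase at or above a cutoff of the median across tested compounds plus 3 SD, cut at about 8.5% in these data, passing the limit was not always enough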;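 also: compound pretreatment 18-22 h then 72 h combined with doxorubicin; 0% = doxorubicin alone and 100% = vehicle without doxorubicin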); details: H69AR viability with doxorubicin, CellTiter-Glo luminescence; at 10 µM; stronger effect = higher value
[3] = viability of HCT116 without oncogenic beta-catenin – human colon tumor cells, pilot screen (AID 823;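 active = cell viability at or below a set limit in both duplicate runs, the limit being the all-compound median minus 4 SD, cut at about 23% in these data, passing the limit was not always enough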;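 also: 0% = wells killed by 20 µM Hyamine and 100% = untreated DMSO cell wells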); details: HCT116 beta-catenin knockout viability, CellTiter-Glo, 60 h; at 10 µM; stronger effect = lower value
[4] = viability of PTEN-null HCT116 cells – cell-based, HCT116 clonal line, CellTiter-Glo, pilot screen (AID 824;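 active = viability at or below 27.92% in each of two runs, the all-compound median minus 4 SD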;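 also: 0% = 20 µM Hyamine control and 100% = vehicle cell control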); details: HCT116 PTEN-deleted viability, 60 h, at 10 µM, stronger effect = lower value
[5] = RAM pathway blockade in budding yeast – dse1pr::URA3 reporter, 5-FOA selection, pilot screen (AID 869);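 also: 0% = DMSO wells with no growth and 100% = 10 µM 1-NA-PP1 with full growth; RAM network block rescues cells from 5-FOA so hits raise OD615 growth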; details: S. cerevisiae dse1pr::URA3 5-FOA growth, OD615, 2 d; at 10 µM; stronger effect = higher value; strain carries analog-sensitive mutant Cbk1 kinase
[6] = RAM signaling pathway blockade in yeast – S. cerevisiae, Pdr1DBD-CYC8 efflux-inhibited sensitized strain, primary screen (AID 1298;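 active = RAM network inhibition above 8.4% in each of two replicates, 3 SD over the compound average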;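 also: 0% = DMSO untreated cells without growth and 100% = 10 µM 1-NA-PP1 full growth; higher means more yeast growth rescued from 5-FOA killing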); details: S. cerevisiae cbk1-as DSE1-URA3 strain, 5-FOA growth OD615, 2 d; at 50 µM; stronger effect = higher value
[7] = S. cerevisiae growth inhibition in permissive medium (OD615), pilot counter-assay for S. cerevisiae lifespan shortening project, permissive growth control (AID 705;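 active = growth inhibition above 25% in both replicates, a cutoff set 3 SD above the mean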); details: OD615, 24 h, at 10 µM, stronger effect = higher value
[8] = Her2 expression decrease, cell viability multiplex – SKBR3 breast tumor cells, AlphaScreen, ATP viability, primary screen (AID 461;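 active = Her2 level under about 52% in both replicate screens, with viability over 70% of control, limit read from the data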;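 as to Her2 level: lower value means less Her2 protein in the cells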;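 as to viability: percent of carrier control wells set as 100% viability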); details: SKBR3 Her2 protein level, 18-24 h, measured here: SKBR3 viability, ATP luminescence, at 10 µM
[9] = target: Receptor tyrosine-protein kinase erbB-2 (Homo sapiens) (UniProt P04626); experiment: as above; details: 18-24 h, at 10 µM, stronger effect = lower value
[10] = reduced viability of SK-BR-3 breast cancer cells – cell-based, 24 h, human, pilot screen (AID 572;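 active = viability at or below 10% of carrier control in both of two separate runs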;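 also: compound exposure lasted between 18 and 24 h rather than exactly 24 h; 100% = carrier-treated control wells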); details: SK-BR-3 viability, CellTiter-Glo luminescence, at 10 µM, stronger effect = lower value
[11] = HUVEC growth inhibition – cell-based, human, primary screen (AID 575;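 active = viability at or below 30% in both replicate assays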;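 also: 100% = median of untreated cell wells with 0.1% DMSO on each plate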); details: HUVEC proliferation, CellTiter-Glo luminescence, 72 h; at 10 µM; stronger effect = lower value
[12] = H69AR cell proliferation blockers – human, duplicate replicates, primary screen (AID 580;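 active = viability at or under a set limit in both replicates, limit being median viability minus 3 SD, cut at about 48% in these data, passing the limit was not always enough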;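 also: 100% = mean luminescence of untreated wells and 0% = no signal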); details: H69AR lung tumor cells viability, ATP luminescence, 72 h; at 10 µM; stronger effect = lower value
[13] = MRP1 drug-resistance reversers in H69AR cells – cell-based, doxorubicin co-treatment, pilot screen (AID 601;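 active = viability loss from added drug above about 55%, and viability with drug at most 40%, in both replicates, limit read from the data, passing the limit was not always enough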); details: CellTiter-Glo, 72 h, at 10 µM

Sequence of Receptor tyrosine-protein kinase erbB-2 (Homo sapiens) (P04626 whole entry, looked up): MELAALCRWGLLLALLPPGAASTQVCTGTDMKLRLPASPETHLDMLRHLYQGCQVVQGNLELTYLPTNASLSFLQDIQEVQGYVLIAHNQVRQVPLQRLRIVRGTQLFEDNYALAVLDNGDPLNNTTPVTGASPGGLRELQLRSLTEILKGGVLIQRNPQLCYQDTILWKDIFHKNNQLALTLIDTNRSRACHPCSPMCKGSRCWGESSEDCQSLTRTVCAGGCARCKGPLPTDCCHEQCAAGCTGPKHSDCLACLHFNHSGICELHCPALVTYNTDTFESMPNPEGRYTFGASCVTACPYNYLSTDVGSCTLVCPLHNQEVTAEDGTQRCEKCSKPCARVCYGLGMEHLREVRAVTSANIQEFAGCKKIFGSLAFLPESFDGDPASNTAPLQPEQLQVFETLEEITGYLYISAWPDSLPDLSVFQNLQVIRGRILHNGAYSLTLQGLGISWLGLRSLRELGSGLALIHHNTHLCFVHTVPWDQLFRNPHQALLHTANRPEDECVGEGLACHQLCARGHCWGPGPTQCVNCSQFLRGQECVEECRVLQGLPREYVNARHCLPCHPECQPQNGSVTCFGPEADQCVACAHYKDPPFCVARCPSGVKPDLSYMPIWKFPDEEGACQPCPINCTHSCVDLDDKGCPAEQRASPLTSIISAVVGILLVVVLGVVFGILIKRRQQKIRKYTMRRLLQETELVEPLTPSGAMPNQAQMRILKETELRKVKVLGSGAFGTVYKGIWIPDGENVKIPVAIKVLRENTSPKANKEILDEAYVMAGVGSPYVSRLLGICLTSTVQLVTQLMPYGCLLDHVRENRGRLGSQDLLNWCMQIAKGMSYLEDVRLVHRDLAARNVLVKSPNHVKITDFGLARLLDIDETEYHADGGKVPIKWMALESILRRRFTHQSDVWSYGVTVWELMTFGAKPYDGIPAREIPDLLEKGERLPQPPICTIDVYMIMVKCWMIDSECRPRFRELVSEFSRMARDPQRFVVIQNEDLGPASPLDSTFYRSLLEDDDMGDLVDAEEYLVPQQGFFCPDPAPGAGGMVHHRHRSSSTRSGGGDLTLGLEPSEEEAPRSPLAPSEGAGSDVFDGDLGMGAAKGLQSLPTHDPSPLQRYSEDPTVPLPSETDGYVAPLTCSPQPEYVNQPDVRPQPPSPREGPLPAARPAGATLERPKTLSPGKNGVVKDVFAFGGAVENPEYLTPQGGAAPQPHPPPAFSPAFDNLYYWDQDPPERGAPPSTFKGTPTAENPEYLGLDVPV

CC(=O)NC1(NC(C)=O)CCN(C)C(c2ccccc2)C1C (stereo not given)
inactive: growth inhibition [1] -6.19% | viability increase [2] -2% | viability [3] 98.2% | viability [4] 100% | inhibition [5] 1.46% | RAM network inhibition [6] 1.13%

O=C(CSc1nnc(-c2ccccn2)n1Cc1ccco1)c1ccccc1
inactive: growth inhibition [7] 0.135% | viability increase [2] -3.34% | viability [3] 98.1% | viability [4] 95.2% | inhibition [5] 0.485% | RAM network inhibition [6] 7.41%

O=c1c2ccccc2[nH]c(=S)n1Cc1cccnc1
inactive: growth inhibition [7] 6.04% | viability increase [2] -0.83% | viability [3] 103% | viability [4] 92.5% | inhibition [5] -0.605% | RAM network inhibition [6] 1.73%

CCC1(C)Cc2nc3sc(C(=O)O)c(N)c3cc2CO1 (stereo not given)
inactive: growth inhibition [7] -4.39% | viability increase [2] -3.61% | viability [3] 94.2% | inhibition [5] 1.71% | RAM network inhibition [6] 6.29%

COc1ccccc1C(=O)Nc1cc(-c2nn3c(C)nnc3s2)ccc1C
inactive: growth inhibition [7] 12.8% | viability increase [2] -3.73% | viability [3] 114% | viability [4] 97.8% | inhibition [5] 1.22% | RAM network inhibition [6] 4.87%

CCCc1nc2sc3c(SCC(=O)NCc4ccco4)ncnc3c2c2c1CCC2
inactive: growth inhibition [7] -1.16% | viability increase [2] -6.5% | viability [3] 47.4% | inhibition [5] 2.37% | RAM network inhibition [6] 4.21%

COc1ccc(OCc2nnc3n2N=C(c2ccc(Br)cc2)CS3)cc1
inactive: growth inhibition [7] 3.29% | viability increase [2] 2.18% | viability [3] 70% | viability [4] 72.2% | inhibition [5] 0.955% | RAM network inhibition [6] 3.18%

CCC(C)N1CC23C=CC(O2)C(C(=O)OC)C3C1=O (stereo not given)
inactive: growth inhibition [7] 0.035% | viability increase [2] 1.12% | viability [3] 109% | viability [4] 106% | inhibition [5] 0.115% | RAM network inhibition [6] 1.34%

COc1ccc(Br)cc1C1CC(=O)N2CN(C)CSC2=C1C#N (stereo not given)
inactive: growth inhibition [7] 4.76% | viability increase [2] -4.75% | viability [3] 81.6% | viability [4] 78.3% | inhibition [5] 0.03% | RAM network inhibition [6] 1.82%

COc1ccc(S(=O)(=O)N2CCN(c3ccc4nnc(-c5ccc(F)cc5)n4n3)CC2)cc1
inactive: growth inhibition [7] 16.1% | viability increase [2] -6.07% | viability [3] 46.4% | viability [4] 38.6% | inhibition [5] 1.78% | RAM network inhibition [6] 1.48%

S=C(Nc1ccccn1)c1ccccn1
active: viability [3] 2.08% | viability [4] 0.72%
inactive: growth inhibition [7] 7.06% | viability increase [2] -8.21% | inhibition [5] 1.43% | RAM network inhibition [6] 3.64%

Cc1ccc(OCC(=O)Nc2cc(-c3nn4c(C)nnc4s3)ccc2C)cc1
inactive: growth inhibition [7] 0.12% | viability increase [2] -4.09% | viability [3] 93.7% | viability [4] 88% | inhibition [5] 3.09% | RAM network inhibition [6] 10.7%

CSc1nc(-c2ccccc2)nc2[nH]ccc(=O)c12
inactive: growth inhibition [1] -18.3% | viability increase [2] -3.93% | viability [3] 76% | viability [4] 80.6% | inhibition [5] 0.065% | RAM network inhibition [6] 1.4%

Cn1cccc1Cc1nnc(SCC(=O)NC2CCCC2)n1CCc1ccccc1
inactive: growth inhibition [7] -1.71% | viability increase [2] -0.59% | viability [3] 101% | viability [4] 96.8% | inhibition [5] 1.71% | RAM network inhibition [6] 6.53%

COc1ccc(OCC(=O)Nc2cc(OC)cc(OC)c2)cc1
inactive: growth inhibition [1] 7.43% | viability increase [2] -3.71% | viability [3] 88.7% | viability [4] 93.9% | inhibition [5] -0.89% | RAM network inhibition [6] -2.47%

c1ccc(Cc2nnc3sc(-c4ccco4)nn23)cc1
inactive: viability increase [2] -5.05% | viability [3] 108% | viability [4] 94.7% | inhibition [5] 1.98% | RAM network inhibition [6] 5.97%
active: growth inhibition [1] 68.7%

CCOc1ccccc1N1CSC2=C(C#N)C(c3c(OC)ccc4ccccc34)CC(=O)N2C1 (stereo not given)
inactive: growth inhibition [7] 4.14% | viability increase [2] -6.32% | viability [3] 67.3% | viability [4] 65.5% | inhibition [5] 3.73% | RAM network inhibition [6] 3.99%

COc1ccc(OC)c(C2CC(=O)N3CN(c4ccc(C)c(Cl)c4)CSC3=C2C#N)c1 (stereo not given)
inactive: growth inhibition [7] -0.805% | viability increase [2] -3.72% | viability [3] 90.6% | viability [4] 94.4% | inhibition [5] 2.44% | RAM network inhibition [6] 7.86%

CCN1CCN(C(=O)CS(=O)Cc2nc(-c3ccc(OC)cc3)oc2C)CC1 (stereo not given)
inactive: growth inhibition [1] -7.22% | viability increase [2] -0.78% | viability [3] 104% | viability [4] 100% | inhibition [5] 0.945% | RAM network inhibition [6] 1.04%

O=C(O)C1CC=CCC1C(=O)NCc1cn2ccccc2n1 (stereo not given)
inactive: growth inhibition [1] -15.1% | viability increase [2] -2.16% | viability [3] 103% | viability [4] 96.1% | inhibition [5] 2.84% | RAM network inhibition [6] 4.32%

Fc1ccc(-c2nnc3ccc(N4CCc5ccccc5C4)nn23)cc1
active: viability [3] 2.21% | viability [4] 1.42%
inactive: growth inhibition [7] 14.2% | viability increase [2] -7.99% | inhibition [5] 2.02% | RAM network inhibition [6] 3.14%

CCOc1cccc(C(=O)Nc2cc(-c3nn4c(C)nnc4s3)ccc2C)c1
inactive: growth inhibition [7] 9.19% | viability increase [2] -4.79% | viability [3] 100% | viability [4] 93.6% | inhibition [5] 0.07% | RAM network inhibition [6] 2.22%

Cc1csc(NC(=O)CSc2nnc(Cc3cccn3C)n2CCc2ccccc2)n1
inactive: growth inhibition [7] 11% | viability increase [2] -3.58% | viability [3] 87.1% | viability [4] 82.6% | inhibition [5] 0.505% | RAM network inhibition [6] 9.43%

CC(=O)C1=C(C)Nc2cc(C(F)(F)F)ccc2S1
inactive: growth inhibition [1] 27.2% | viability increase [2] -1.14% | viability [3] 93.6% | viability [4] 85.7% | inhibition [5] 1.77% | RAM network inhibition [6] 4.09%

CCc1ccc(Cn2nnc(C(=O)NCc3ccccc3OC)c2N)cc1
inactive: growth inhibition [1] 5.92% | viability increase [2] -2.2% | viability [3] 95% | viability [4] 92% | inhibition [5] 1.81% | RAM network inhibition [6] 4.95%

Cc1ccc(-c2nn3c(C)nnc3s2)cc1NC(=O)c1ccc(Br)o1
inactive: growth inhibition [7] 4.25% | viability increase [2] -3.03% | viability [3] 105% | viability [4] 93% | inhibition [5] 3% | RAM network inhibition [6] 8.4%

CCOc1ccc2nc(N3CCC(C(=O)N4CCN(c5ncccn5)CC4)CC3)sc2c1
inactive: growth inhibition [1] 25.2% | viability increase [2] -3.04% | viability [3] 82.1% | viability [4] 90.9% | inhibition [5] 1.76% | RAM network inhibition [6] -1.59%

Oc1c(CN2CCc3ccccc3C2)cc(Cl)c2cccnc12
inactive: growth inhibition [7] 5.68% | viability increase [2] -9.01% | inhibition [5] -1.5% | RAM network inhibition [6] -2.41%
active: viability [3] 1.27% | viability [4] 0.66%

Cc1ccc(S(=O)(=O)Nc2nc(C)cc(NCCN)n2)cc1
inactive: growth inhibition [1] -2.19% | viability increase [2] -0.98% | viability [3] 94.3% | viability [4] 88.5% | inhibition [5] 0.48% | RAM network inhibition [6] 2.5%

CC(=O)NC(=S)c1c(N)n(Cc2ccccc2)c(=O)n(C)c1=O
inactive: growth inhibition [7] 19.2% | viability increase [2] -3.97% | viability [3] 84.6% | viability [4] 80% | inhibition [5] 0.92% | RAM network inhibition [6] 4.62%

CCN1CCN(C(=O)C(NS(=O)(=O)c2ccc3nc(C)sc3c2)C(C)C)CC1 (stereo not given)
inactive: growth inhibition [7] -15.9% | viability increase [2] -0.67% | viability [3] 99.4% | viability [4] 95.2% | inhibition [5] 0.845% | RAM network inhibition [6] -0.04%

O=C(CSc1ccc2nnc(-c3ccc(Cl)cc3)n2n1)N1CCCC1
inactive: growth inhibition [7] -1.01% | viability increase [2] -3.12% | viability [3] 86.3% | viability [4] 93.1% | inhibition [5] 1.32% | RAM network inhibition [6] 4.24%

O=C(O)c1cc2c(s1)-c1ccccc1OC2
inactive: growth inhibition [7] 6.14% | viability increase [2] -4.32% | viability [3] 96.9% | viability [4] 98.7% | inhibition [5] 0.165% | RAM network inhibition [6] -2.9%

Cc1ccc(/C=c2/sc3nnc(-c4ccccc4Cl)n3c2=O)o1
inactive: growth inhibition [7] -7.07% | viability increase [2] -5% | viability [3] 90.9% | viability [4] 93% | inhibition [5] 0.785% | RAM network inhibition [6] 3.46%

Clc1ccccc1CSc1nnc(-c2ccccn2)n1Cc1ccco1
inactive: growth inhibition [7] -5.1% | viability increase [2] -5.33% | viability [3] 74.8% | viability [4] 79% | inhibition [5] 1.92% | RAM network inhibition [6] 2.52%

CC(=O)C(Sc1ccc2nnc(-c3ccc(C)cc3)n2n1)C(C)=O
inactive: growth inhibition [7] 1.31% | viability increase [2] -4.69% | viability [3] 101% | viability [4] 95.3% | inhibition [5] 2.04% | RAM network inhibition [6] 6.06%

CCOC(=O)c1ccc(NC(=O)CSc2nc3c(c(=O)n2CC)SC(C)C3)cc1 (stereo not given)
inactive: growth inhibition [1] -18.3% | viability increase [2] -3.44% | viability [3] 84% | viability [4] 80.8% | inhibition [5] 0.12% | RAM network inhibition [6] 3.13%

COC(=O)c1cc(CSc2nc3ccc(C)cc3[nH]2)oc1C
inactive: growth inhibition [1] 4.74% | viability increase [2] -0.15% | viability [3] 46.6% | viability [4] 63.5% | inhibition [5] 0.105% | RAM network inhibition [6] 4.81%

O=C(CSc1nnc(Cn2c(=O)sc3ccccc32)n1CCc1ccccc1)N1CCCC1
inactive: growth inhibition [7] 2.63% | viability increase [2] -3.62% | viability [3] 97.9% | viability [4] 94.9% | inhibition [5] 2.82% | RAM network inhibition [6] 7.13%

Nc1ccc(S(=O)(=O)NC(=O)c2ccccc2)cc1
92.4%: viability ([13]; H69AR cells + 2 uM doxorubicin, measured here: viability with 2 uM doxorubicin, stronger effect = lower value)
inactive: Her2 level [9] 100% | viability [10] 104% | viability [11] 90% | viability [12] 98.5% | differential viability (reversal) ([13]; H69AR cells + 2 uM doxorubicin, stronger effect = higher value) 6.16%
104%: viability [8]
98.5%: viability ([13]; H69AR cells, compound alone cytotoxicity)
